Experimental data from PubChem BioAssay (Tox21).
Inconclusive results are not listed. Calls of active or inactive are those of the source. Unless noted, calls follow the shape of the dose curve; as a rule, active = well fitted curve in the direction sought with a large enough effect in the repeat runs; inconclusive = weak or mixed curves; inactive = no such curve, though single readings can be large; an effect the other way counts as inactive or inconclusive.

What was measured:
[1] = target: Progesterone receptor (Homo sapiens) (UniProt P06401); assay: qHTS assay to identify small molecule antagonists of the progesterone receptor (PR) signaling pathway (AID 1346795; active = well fitted inhibition curve with a large enough effect in the signal ratio in the repeat runs, not every such curve was filed as active; the % refers to the signal ratio)
In short: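 PR-UAS-bla HEK293T cells with beta-lactamase reporter under UAS control, in 2% charcoal-stripped FBS, treated with compounds plus 1 nM promegestone (R5020, final) for 16 hr at 37C. Read-out: FRET beta-lactamase substrate fluorescence after 2 hr at room temperature.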

[2] = qHTS assay to identify small molecule antagonists of the progesterone receptor (PR) signaling pathway - cell viability counter screen (AID 1346798); also: nearly all actives have a fitted effect of over 50% in size; also: potency is read from the fitted curve at half-maximal effect; as to activity change, negative = cytotoxicity: series mostly up to about 92 µM
In short: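 PR-UAS-bla HEK293T cells, 3,000/well in 2% charcoal-stripped FBS medium, dosed with compounds plus R5020 agonist and incubated 16 h at 37C. Viability then measured in the same wells by CellTiter-Glo luminescence after 30 min at RT.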

[3] = qHTS assay to identify small molecule agonists of the progesterone receptor (PR) signaling pathway - cell viability counter screen (AID 1346799; calls by dose curve; also: nearly all actives have a fitted effect of over 45% in size; also: potency is read from the fitted curve at half-maximal effect)
In short: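 Counter screen in the PR-UAS-bla HEK293T wells (2% charcoal-stripped FBS, 16 h compound exposure at 37 C) after the bla read. CellTiter-Glo added, 30 min at room temperature, luminescence read as cell viability.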

[4] = qHTS assay to identify small molecule antagonists of the TGF-beta/Smad signaling pathway - cell viability counter screen (AID 1346824); also: nearly all actives have a fitted effect of over 50% in size; also: potency is read from the fitted curve at half-maximal effect
In short: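 SBE-bla HEK 293T cells, incubated overnight, then compound plus 0.25 ng/mL TGF-beta1 (stock added) for 5 hr at 37 C. Viability was read in the same wells by CellTiter-Glo luminescence after 30 min at room temperature.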

[5] = qHTS assay to identify small molecule agonists of the TGF-beta/Smad signaling pathway - cell viability counter screen (AID 1346829); also: nearly all actives have a fitted effect of over 45% in size; also: potency is read from the fitted curve at half-maximal effect; as to activity change, negative = cytotoxicity: top concentration of the series differs between compounds
In short: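 Compound-treated SBE-bla HEK 293T cells (5 hr, 37 C) were assessed for viability with CellTiter-Glo in parallel with the reporter read.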

[6] = qHTS assay to identify small molecule agonists of the TGF-beta/Smad signaling pathway (AID 1346859; active = well fitted activation curve with a large enough effect in the signal ratio in the repeat runs, not every such curve was filed as active; the % refers to the signal ratio; also: series mostly up to about 77 µM)
In short: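 SBE-bla HEK293T cells plated overnight, then compound exposure for 5 h at 37 C. Beta-lactamase reporter read with LiveBLAzer B/G FRET substrate after 2 h at room temperature, fluorescence at 405 nm excitation, 460/530 nm emission.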

[7] = target: Thyrotropin-releasing hormone receptor (Homo sapiens) (UniProt P34981); assay: qHTS assay to identify small molecule antagonists of the thyrotropin-releasing hormone receptor (TRHR) signaling pathway (AID 1346877; active = well fitted inhibition curve with a large enough effect in the repeat runs, not every such curve was filed as active; also: series mostly up to about 51 µM)
In short: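 In this cell-based calcium flux format, HEK293 cells expressing TRHR received test compound for 5 min before the agonist TRH (1 nM final). Dye loading lasted 2 h at 37 °C.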

[8] = target: Thyrotropin-releasing hormone receptor (Homo sapiens) (UniProt P34981); assay: qHTS assay to identify small molecule agonists of the thyrotropin-releasing hormone receptor (TRHR) signaling pathway (AID 1346891; calls by dose curve; also: series mostly up to about 58 µM)
In short: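 HEK293 cells expressing TRHR plated 18 h at 37 C/5% CO2, calcium dye-loaded 2 h at 37 C, then compound added (agonist mode); kinetic calcium fluorescence read 3 min at 1 s intervals; 15 concentrations in triplicate.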

[9] = Human pregnane X receptor (PXR) small molecule agonists, qHTS cell viability counter screen (AID 1346977); also: nearly all actives have a fitted effect of over 50% in size; also: potency is read from the fitted curve at half-maximal effect
In short: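 PXR-Luc HepG2 cells (2,000/well, 5% charcoal-stripped FBS) preincubated 5 hr, then exposed to compounds 24 hr at 37 C. Viability read in the same wells by CellTiter-Fluor fluorescence, reagent added at 23 hr, 1 hr incubation.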

[10] = target: Progesterone receptor (Homo sapiens) (UniProt P06401); assay: qHTS assay to identify small molecule agonists of the progesterone receptor (PR) signaling pathway (AID 1346784; calls by dose curve; also: nearly all actives have a fitted effect of over 30% in size)
In short: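 PR-UAS-bla HEK 293T cells (beta-lactamase reporter under UAS) in 2% charcoal-stripped FBS, dosed with 23 nL compound after 6 hr, incubated 16hr at 37C. LiveBLAzer B/G FRET substrate added, fluorescence read after 2 hours.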
% is scaled to controls: 0 for no effect and ±100 for the full control effect.

Sequence of Progesterone receptor (Homo sapiens) (P06401 whole entry, looked up): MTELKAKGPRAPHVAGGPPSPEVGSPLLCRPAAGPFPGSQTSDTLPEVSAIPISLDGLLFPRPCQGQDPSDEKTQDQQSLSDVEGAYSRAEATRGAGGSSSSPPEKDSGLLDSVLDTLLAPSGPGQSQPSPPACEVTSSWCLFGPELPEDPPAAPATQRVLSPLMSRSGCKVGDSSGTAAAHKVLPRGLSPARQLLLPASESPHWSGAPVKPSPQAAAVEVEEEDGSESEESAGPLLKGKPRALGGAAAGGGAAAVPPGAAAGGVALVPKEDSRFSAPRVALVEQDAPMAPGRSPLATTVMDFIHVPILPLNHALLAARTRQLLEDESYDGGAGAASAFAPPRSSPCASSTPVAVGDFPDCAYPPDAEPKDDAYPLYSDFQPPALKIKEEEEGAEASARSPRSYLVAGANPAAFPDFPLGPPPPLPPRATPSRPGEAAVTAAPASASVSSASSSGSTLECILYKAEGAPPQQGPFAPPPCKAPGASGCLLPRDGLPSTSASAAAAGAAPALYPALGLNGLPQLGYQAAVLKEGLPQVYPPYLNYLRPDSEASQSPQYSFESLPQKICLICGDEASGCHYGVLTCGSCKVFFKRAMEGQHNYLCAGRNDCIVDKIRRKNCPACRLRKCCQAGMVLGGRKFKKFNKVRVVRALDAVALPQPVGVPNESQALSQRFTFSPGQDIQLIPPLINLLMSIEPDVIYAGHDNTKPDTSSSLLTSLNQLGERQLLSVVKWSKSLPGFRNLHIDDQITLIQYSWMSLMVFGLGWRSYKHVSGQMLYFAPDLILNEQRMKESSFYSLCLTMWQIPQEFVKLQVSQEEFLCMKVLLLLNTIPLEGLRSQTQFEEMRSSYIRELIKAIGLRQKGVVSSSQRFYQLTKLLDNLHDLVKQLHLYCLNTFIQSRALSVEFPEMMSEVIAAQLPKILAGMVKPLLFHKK
Sequence of Thyrotropin-releasing hormone receptor (Homo sapiens) (P34981 whole entry, looked up): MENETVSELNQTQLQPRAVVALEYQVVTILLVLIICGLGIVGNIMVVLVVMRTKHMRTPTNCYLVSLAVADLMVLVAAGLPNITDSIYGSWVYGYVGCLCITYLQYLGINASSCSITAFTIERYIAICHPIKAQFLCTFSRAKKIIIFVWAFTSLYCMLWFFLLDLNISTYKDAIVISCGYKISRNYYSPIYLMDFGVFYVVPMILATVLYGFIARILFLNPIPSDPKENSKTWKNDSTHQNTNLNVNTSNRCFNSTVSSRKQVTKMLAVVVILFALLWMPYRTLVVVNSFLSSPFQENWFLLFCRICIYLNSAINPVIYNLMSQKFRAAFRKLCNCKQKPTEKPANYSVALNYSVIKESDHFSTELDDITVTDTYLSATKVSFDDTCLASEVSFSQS

COC(=O)C(C)=O
inactive: Potency [1] | Potency [2] | Potency [3] | Potency [4] | Potency [5] | outcome [6] | outcome [7] | Potency [8] | Potency [9]

CC(C)c1ccc2c(C(C)C)cc(C(C)C)c(S(=O)(=O)O)c2c1
inactive: Potency [1] | Potency [2] | Potency [3] | Potency [5] | outcome [6] | outcome [7] | Potency [8] | Potency [9]

O=C(/C=C/c1ccc(O)c(O)c1)O[C@@H]1C[C@](O)(C(=O)O)C[C@@H](O)[C@H]1O
inactive: Potency [1] | Potency [2] | Potency [3] | Potency [4] | Potency [5] | outcome [6] | outcome [7] | Potency [8]

CCOc1cc(OCC)c(C(=O)CCC(=O)O)cc1OCC
inactive: Potency [1] | Potency [2] | Potency [3] | Potency [4] | Potency [5] | Potency [8]

CC(C)(C)C(=O)OCOP(=O)(COCCn1cnc2c(N)ncnc21)OCOC(=O)C(C)(C)C
inactive: outcome [10] | Potency [4] | outcome [6]

O=S(=O)(O)c1ccc(O)c2ncccc12
inactive: outcome [10] | Potency [3] | Potency [4] | Potency [5] | outcome [6] | Potency [9]

O=C(CCN1CCN2CCCC2C1)N1c2ccccc2Sc2ccc(Cl)cc21 (stereo unspecified)
inactive: activity change, negative = inhibition [1] -10.4% [at 18.9 µM] | activity change, negative = cytotoxicity [2] -27.7% [at 18.9 µM] | activity change, negative = cytotoxicity [3] -27.9% [at 19 µM] | activity change, negative = cytotoxicity [5] -3.72% [at 15.8 µM] | activation [6] -2.07% [at 15.8 µM]

NCCCN(CCO)CCO
inactive: Potency [1] | Potency [2] | Potency [3] | Potency [5] | outcome [6] | outcome [7] | Potency [8] | Potency [9]

CC(=O)O[C@H]1C[C@@H]2CC[C@@H]3[C@H](CC[C@@]4(C)[C@H]3C[C@H]([N+]3(C)CCCCC3)[C@@H]4OC(C)=O)[C@@]2(C)C[C@@H]1N1CCCCC1
inactive: Potency [1] | Potency [2] | Potency [3] | Potency [4] | Potency [5] | outcome [6] | outcome [7] | Potency [8] | Potency [9]

OC(CCN1CCCCC1)(c1ccccc1)C1CCCCC1 (stereo unspecified)
inactive: Potency [1] | Potency [2] | Potency [3] | Potency [4] | Potency [5]

CC[C@H](C)[C@H](N)C(=O)O
inactive: Potency [1] | Potency [2] | Potency [3] | Potency [4] | Potency [5] | outcome [6] | Potency [8] | Potency [9]

CNCC[C@@H](Oc1ccccc1C)c1ccccc1
inactive: outcome [10] | Potency [4] | Potency [5] | outcome [6]

C=CC(=O)OCC(C)OCC(C)OCC(C)OC(=O)C=C (stereo unspecified)
inactive: outcome [10] | Potency [3] | Potency [4] | outcome [6] | outcome [7] | Potency [8] | Potency [9]

Cc1ccccn1
inactive: Potency [1] | Potency [2] | Potency [3] | Potency [4] | Potency [5] | outcome [6] | outcome [7] | Potency [8] | Potency [9]

O=C1Nc2cc(Cl)ccc2Oc2ccccc21
inactive: outcome [10] | Potency [4] | Potency [5] | outcome [6] | outcome [7] | Potency [8] | Potency [9]

CC(=O)O[C@@H]1C(=O)O[C@@H]2[C@H]1OC(=O)[C@@H]2OC(C)=O
inactive: Potency [1] | Potency [2] | Potency [3] | Potency [4] | Potency [5] | outcome [6] | outcome [7] | Potency [8] | Potency [9]

FC(F)(F)C(F)(F)C(F)(F)C(F)(F)C(F)(F)C(F)(F)CCI
inactive: Potency [1] | Potency [2] | Potency [3] | Potency [4] | Potency [5] | outcome [6] | outcome [7] | Potency [8] | Potency [9]

ClC(Cl)(Cl)c1ccc(C(Cl)(Cl)Cl)cc1
inactive: Potency [1] | Potency [2] | Potency [3] | Potency [4] | Potency [5] | outcome [6] | outcome [7] | Potency [8] | Potency [9]

CC(=O)N(CC(=O)N(C)C)c1ccccc1
inactive: Potency [1] | Potency [2] | Potency [3] | Potency [4] | Potency [5] | outcome [6] | Potency [8] | Potency [9]

Cc1cccc(Oc2ccccc2)c1
inactive: Potency [1] | Potency [4] | Potency [5] | outcome [6] | outcome [7] | Potency [8] | Potency [9]
active: Potency [2] 21.1 µM

C=C(C)C(=O)OCCOc1ccccc1
inactive: Potency [1] | Potency [3] | Potency [5] | outcome [6] | outcome [7] | Potency [8] | Potency [9]

CC(C(=O)O)c1ccc(-c2ccccc2)c(F)c1 (stereo unspecified)
inactive: Potency [4] | Potency [5] | Potency [9]

C[C@@H](C1=C(CCN(C)C)Cc2ccccc21)c1ccccn1
inactive: Potency [1] | Potency [3] | Potency [4] | Potency [5] | outcome [6]

O=C(NS(=O)(=O)/C=C/c1cccs1)c1ccc(F)cc1Br
inactive: Potency [1] | Potency [3] | Potency [5] | outcome [6] | Potency [8] | Potency [9]

NC(N)=NN=C(/C=C/c1ccc([N+](=O)[O-])o1)/C=C/c1ccc([N+](=O)[O-])o1
inactive: outcome [6] | outcome [7] | Potency [8]
active: Potency [3] 23.7 µM | Potency [4] 23.9 µM | Potency [5] 21.3 µM | Potency [9] 6.68 µM

Cl/C(=C\n1cncn1)c1ccc(Cl)cc1Cl
inactive: Potency [4] | Potency [5] | outcome [6] | outcome [7] | Potency [8] | Potency [9]

O=C(Cl)c1ccc([N+](=O)[O-])cc1
inactive: Potency [3] | Potency [4] | Potency [5] | outcome [6] | outcome [7] | Potency [8] | Potency [9]

CCCCCCCCCC(=O)OCC
inactive: Potency [1] | Potency [3] | Potency [5] | outcome [6] | Potency [9]
